D3 ag = D3 dopamine receptor (human) agonism; max activation, %; D3R DiscoveRx beta-arrestin cells, luminescence, 90 min; hit rate 0.58% among 410,000; in the data active means max activation above about 30%; further: 0% is about no effect
Target sequence (P35462 whole entry, looked up): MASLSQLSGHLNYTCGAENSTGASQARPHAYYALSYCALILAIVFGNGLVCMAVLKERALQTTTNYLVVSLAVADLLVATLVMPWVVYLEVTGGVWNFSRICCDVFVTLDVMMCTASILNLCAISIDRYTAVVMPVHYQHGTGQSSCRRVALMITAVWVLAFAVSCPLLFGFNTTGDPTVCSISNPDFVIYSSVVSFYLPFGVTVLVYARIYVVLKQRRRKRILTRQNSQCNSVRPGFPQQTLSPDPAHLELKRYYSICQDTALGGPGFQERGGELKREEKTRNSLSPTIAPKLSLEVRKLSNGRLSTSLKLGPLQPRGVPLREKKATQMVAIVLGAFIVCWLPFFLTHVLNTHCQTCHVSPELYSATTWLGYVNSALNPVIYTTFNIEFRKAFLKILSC
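Agonist-mode cell screen: cells plated at 1500/well and incubated overnight at 37 °C, then exposed to library compounds for 90 min at 37 °C. Detection reagent was added for 30–60 min at room temperature, and luminescence was read.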
DRD3 antagonist = blocks the human D3 dopamine receptor; D3R cells, DiscoveRx beta-arrestin luminescence, antagonist mode; hits give low values; hit rate 2.5% among 360,000; max response, negative = inhibition, %; P35462; in the data active means max response below about -50%; further: on the % scale 0 is the no-effect control and ±100 the full control effect
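Cells expressing the human receptor were seeded at 1500 cells/well, incubated overnight at 37 degrees C in 5% CO2, then exposed to library compounds with dopamine controls for 90 minutes at 37 degrees C before luminescent detection.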
TRPML1 blocker = blocks the human TRPML1 channel | Q9GZU1 | TRPML1-inducible cells, Ca2+ dye fluorescence, FDSS; hits give low values; inhibition of EC80 agonist-evoked calcium signal | activity change, negative = inhibition, % (no concentration beside the values) | hit rate 0.02% among 390,000; in the data active means activity change below about -50%;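 further: stimulus is agonist 54-4 at its EC80 concentration; on the % scale 0 is the no-effect control and ±100 the full control effect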
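Tet-induced TRPML1-DL cells loaded with Ca8 no-wash calcium dye were read kinetically on FDSS. Compound addition was followed by EC80 agonist 54-4 (4 uM final); inhibition was read over 110 s.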
TRPML1 agonist = activates the human TRPML1 channel. hit rate 0.12% among 410,000. TRPML1-expressing cells, Ca2+ dye fluorescence, FDSS. Q9GZU1. activation, % (concentration not given with the values); in the data active means activation above about 50%; further: 0% is about no effect
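Tetracycline-induced TRPML1-DL cells are seeded and incubated overnight before loading with a no-wash Ca2+ dye and quencher. Agonist activity is taken from the 110 s fluorescence read following compound pin-transfer on an FDSS, before EC80 54-4 challenge.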
* = called active by the depositor; ? = inconclusive; · = no result given. A selection: hits, their analogues and other compounds. The true share with any hit is near 2.9%.

SMILES	D3 ag	DRD3 antagonist	TRPML1 blocker	TRPML1 agonist
CCc1nc2ccccc2c(C(=O)OCC(=O)Nc2cccc(S(=O)(=O)N3CCOCC3)c2)c1C	33.2*	104.7	31.0	3.0
COc1cccc(NC(=O)C2CCN(S(=O)(=O)c3c(C)noc3/C=C/c3cccs3)CC2)c1	8.1	·	-11.5	0.3
NC(=O)c1ccc(Oc2ccc3ccc(=O)oc3c2)c([N+](=O)[O-])c1	2.9	8.9	8.4	-0.7
OC(COCc1cccs1)CN1CCN(c2cccc(C(F)(F)F)c2)CC1 (stereo not given)	-5.4	-54.8*	-1.5	-0.3
COc1ccc2c(c1)[nH]c1c(N3CCN(Cc4ccc5c(c4)OCO5)CC3)ncnc12	13.1	41.6	-0.6	-0.7
Cc1cccc(OCCn2c(CCNC(=O)C3CCCCC3)nc3ccccc32)c1	·	·	·	0.0
Cc1ccc(NC(=O)c2nc[nH]c2C(=O)NCCCCNC(=O)c2[nH]cnc2C(=O)Nc2ccc(C)cc2)cc1	42.4*	145.8	18.3	-0.6
COc1ccccc1N=c1oc2cc(O)ccc2cc1C(N)=O	-9.9	-53.6*	13.8	1.8
CN(C)CCNC(=O)Cn1ccc2cc(S(=O)(=O)N3CCCCCC3)ccc21	-15.6	-54.6*	-0.9	0.5
Cc1ccc(CNC(=O)C2CCCN(c3nc4ccccc4n4cccc34)C2)cc1 (stereo not given)	-15.3	·	-12.9	3.1
O=C1NCN(c2ccccc2)C12CCN(CCCC(c1ccc(F)cc1)c1ccc(F)cc1)CC2	-84.9	-103.8*	-1.8	-0.6
Cc1ccc(NC(=O)CCCCCN2C(=O)c3ccccc3C2=O)nc1	-7.6	-6.5	3.8	-0.5
Cc1ccc(OCC(O)CN2CCOCC2)c(C)c1 (stereo not given)	7.5	8.8	·	·
COc1cc(OC)c(NC(=O)CN2C(=O)CCn3nc(-c4cccn4C)cc32)cc1Cl	8.8	·	1.0	0.2
COc1cc(N(C)C)ccc1/C=C1\C=Cc2ccccc21	·	·	·	-0.3
CCSc1nc2ccccc2n1C(=O)/C=C\c1ccc(OC)c(OC)c1	-3.5	-54.5*	-0.3	2.7
Cc1cc(Cn2nc(C(=O)NCc3cccc(C(F)(F)F)c3)cc2-c2ccccc2)on1	-15.0	-59.9*	-0.8	2.1
COc1ccc2ccccc2c1CN1CCN(C(=O)c2ccco2)CC1	47.9*	-10.1	-8.3	-0.9
O=C(O)[C@@H](O)[C@H](O)[C@H](O)[C@@H](O)C(=O)O (tested in a mixture with another compound)	-1.1	·	·	·
CCNC(=O)C1(C)CCCN(CCOc2ccc(OC)cc2)C1 (stereo not given)	-3.3	-20.8	·	-0.3
O=C(NCCc1ccccc1Cl)c1cc2ccccn2n1	2.7	·	5.5	1.2
O=S(=O)(c1ccc(F)cc1)N1CCC(N2CCCCCC2)CC1	-6.6	-50.1*	-6.5	0.2
Cc1ccc(S(=O)(=O)c2nc(-c3ccccc3)oc2NCCCN2CCOCC2)cc1	-15.6	-75.9*	30.6	3.4
Cc1ccccc1C(=O)Nc1cccc(-c2nnc(SCC(=O)NCc3ccco3)n2C)c1	·	·	·	-0.4
O=C(Nc1ccc2nc(SCC(=O)N3CCCc4ccccc43)sc2c1)c1ccccc1	-7.8	·	0.3	1.8
SMILES	D3 ag	DRD3 antagonist	TRPML1 blocker	TRPML1 agonist
Cc1cccc(C)c1NC(=O)c1cc(S(=O)(=O)N2CCc3ccccc3C2)ccc1F	9.4	·	-9.8	1.5
CCCC(=O)Nc1sc(C)c(C)c1C#N	2.6	10.8	-5.3	-0.3
CCCCNc1c(-c2ccc(OC)c(SC(C)CC)c2)nc2cnccn12 (stereo not given)	53.0*	78.7	37.3	2.1
CC1(C)CN=C(N(C(=O)Nc2ccccc2)c2ccccc2F)S1	30.9*	7.6	6.1	0.8
CCn1nc(C)c2c(-c3ccccc3)cc(=O)n(C(C)C(=O)NCc3ccccc3OC)c21 (stereo not given)	-16.0	·	-1.6	2.0
Cc1ccccc1OCCC(=O)Nc1ccc(S(=O)(=O)N2CCCC2)cc1	-18.6	-86.6*	14.5	-0.2
CC(=O)c1ccccc1S(=O)(=O)N1CCN(c2nc(-c3cccs3)nc3ccccc23)CC1	·	·	·	0.5
CCOc1ccc(NC(=O)CN2CCSc3ccc(S(=O)(=O)N4CCCC4)cc32)cc1	-6.6	·	4.5	1.3
Cc1ccc(OCc2cc(=O)n3cc(C)sc3n2)c(C)c1	3.0	·	10.6	0.8
Cc1ccc(S(=O)(=O)c2nnn3c2nc(NCc2cccs2)c2sccc23)cc1C	5.7	·	-3.7	1.2
COc1ccc(-n2c(N)c(C(=O)NCc3ccco3)c3nc4ccccc4nc32)cc1	-5.3	12.6	6.7	-0.4
CCCCCCCC(=O)Nc1cc(C(=O)NCCC)ccc1N1CCC2(CC1)CC(c1ccccc1)=NO2	48.0*	-119.2*	-2.4	0.0
O=C(CCC(=O)N1CCN(c2cccc(Cl)c2)CC1)N1CCN(c2ccccc2)CC1	5.8	1.1	-14.8	0.2
Cn1nnc2c(NCc3ccco3)ncnc21	·	·	·	0.3
Cn1c(=O)[nH]c(=O)c2c1[nH]c(=S)n2CCCc1ccccc1	10.7	-53.7*	-8.0	-0.1
CC(CCc1ccc(O)cc1)NCC(O)c1ccc(O)cc1 (stereo not given)	58.6*	·	·	·
CC[N+](C)(C)CC/C=C1/c2ccccc2Sc2ccc(Cl)cc21	-9.9	-8.1	-7.5	0.5
COC(=O)c1ccc(CSc2nc3c(cnn3-c3ccc(C)cc3)c(=O)[nH]2)o1	35.2*	19.5	1.5	1.5
CN(CC(=O)Nc1ccc(OC(F)(F)F)cc1)C(=O)/C=C/c1cc2c(cc1[N+](=O)[O-])OCO2	-30.3	-94.6*	13.2	-0.1
CSc1nnc(C2CCCN2)n1C (stereo not given)	-4.0	-54.4*	5.7	-0.1
CCN(Cc1ccccc1)C(=O)Nc1ccc2c(c1)N(C)C(=O)c1ccccc1S2	-10.3	·	-14.7	-0.1
C=C[C@@H]1c2cc(C)ccc2N(S(=O)(=O)c2ccc(C)cc2)[C@H](c2ccccc2)C1(C#N)C#N	-7.6	0.0	?	21.3
COc1cc2nc(N3CCCN(C)CC3)nc(Nc3ccncc3)c2cc1OC	·	·	·	-0.3
Clc1ccc2[nH]c3c(c2c1)CNCC3	-33.7	-97.7*	-14.6	1.1
CCC(C)Sc1cccc(-c2nc3cc(C)ccn3c2NCc2ccccc2)c1 (stereo not given)	76.7*	39.2	36.2	0.7
SMILES	D3 ag	DRD3 antagonist	TRPML1 blocker	TRPML1 agonist
O=C(CCN1CCN(c2ccccc2)CC1)Nc1nccs1	11.8	-64.1*	6.6	4.2
OCCC1CN(Cc2cnn(-c3ccccc3Cl)c2)CCN1Cc1ccsc1 (stereo not given)	-17.5	-67.7*	0.9	-0.3
O=C(Nc1ccc2c(c1)OCO2)c1cc(-c2ccccc2Cl)on1	-3.7	-16.9	3.6	1.8
NS(=O)(=O)c1ccc(N/N=C/C=C/c2ccccc2[N+](=O)[O-])cc1	5.3	2.5	4.6	-0.7
O=C(c1ccccc1)c1c2c(cc3sc4ccccc4[n+]13)-c1cccc3cccc-2c13	-1.6	-0.9	7.3	54.0*
CCOCCCNC(=O)c1ccc(CN2CCc3ccccc3C2)cc1	-2.3	-92.3*	-4.8	-1.1
